Assay results taken from PubChem BioAssay AID504840 (Johns Hopkins Ion Channel Center, 2011).
The campaign covered roughly 1,500 compounds. About 890 (59%) were called active.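 How the source made its calls: active means inhibition of the choline-evoked signal at any tested dose together with a fitted dose-response curve; inactive means no inhibition at any dose or no curve.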 The set was probably picked from earlier hits. A selection follows. Results with a measured potency or affinity are listed apart.

target: High affinity choline transporter 1 (Homo sapiens) (UniProt Q9GZV3); experiment: human choline transporter blockers, potency – cell-based, 5-point CRC, membrane potential dye, dose response (AID 504840); conditions: HEK293-CHT, choline-induced depolarization, CHT with LV-to-AA double alanine mutation; series mostly up to 37 µM
Sequence (Q9GZV3 whole entry, looked up): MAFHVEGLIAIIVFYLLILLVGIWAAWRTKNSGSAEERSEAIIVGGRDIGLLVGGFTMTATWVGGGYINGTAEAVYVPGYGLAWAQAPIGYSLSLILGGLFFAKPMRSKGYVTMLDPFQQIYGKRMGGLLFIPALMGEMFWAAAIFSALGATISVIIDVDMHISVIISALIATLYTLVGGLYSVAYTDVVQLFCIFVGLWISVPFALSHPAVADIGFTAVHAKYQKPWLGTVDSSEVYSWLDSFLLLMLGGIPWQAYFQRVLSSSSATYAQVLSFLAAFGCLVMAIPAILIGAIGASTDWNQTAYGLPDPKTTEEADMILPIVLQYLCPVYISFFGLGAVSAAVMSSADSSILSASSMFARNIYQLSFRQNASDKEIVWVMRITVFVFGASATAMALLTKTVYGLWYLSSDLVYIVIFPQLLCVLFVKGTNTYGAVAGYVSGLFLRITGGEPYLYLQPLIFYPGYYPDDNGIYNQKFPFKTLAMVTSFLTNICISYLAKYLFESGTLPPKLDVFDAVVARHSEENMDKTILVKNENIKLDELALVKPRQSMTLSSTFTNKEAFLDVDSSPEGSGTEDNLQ

outcome, inactive:
Cc1ccc(/C=C2\SC(=S)N(c3c(C)n(C)n(-c4ccccc4)c3=O)C2=O)cc1, Cc1ccc(S(=O)(=O)NC2=C(N3CCN(Cc4ccccc4)CC3)C(=O)c3ccccc3C2=O)cc1, COc1cc(/C=C2/S/C(=N/S(=O)(=O)Cc3ccccc3)NC2=O)c([N+](=O)[O-])cc1OC, COc1ccc(NC(=O)CSc2nccn2Cc2ccccc2)cc1, CCN(C(=O)c1cc2c(=O)n3ccccc3nc2n1CCCOC)C1CCCCC1, O=C(c1cn(-c2ccccc2)nc1-c1ccc(Cl)cc1)N1CCOCC1, O=C(NCCCn1ccnc1)C(=O)c1cn(CC(=O)N2CCCCCC2)c2ccccc12, N/C(=N\O)c1ccc(N2CCN(c3ncccc3C(F)(F)F)CC2)nc1, O=S(=O)(NCc1csc(-c2cccs2)n1)c1ccc(Cl)cc1, Cc1ccc(S(=O)(=O)N2[C@@H](c3ccc(F)cc3)C(C(=O)O)=CC[C@H]2c2ccc(C(C)C)cc2)cc1, CCOc1ccc([C@@H]2CC=C(C(=O)O)[C@H](c3cccc(Cl)c3)N2S(=O)(=O)c2ccc(C)cc2)cc1, CCn1c(N2CCN(S(=O)(=O)c3ccc(Cl)cc3)CC2)nc2ccccc21, COc1ccccc1OCC(=O)NCCS(=O)(=O)N1CCN(c2ccccc2)CC1, CCCCn1c(SCC(=O)Nc2cccc(OC)c2)nc2ccc(N3CCOCC3)cc2c1=O, CCOC(=O)c1ccc(CC(=O)c2ccc(O)cc2O)o1, CCCc1cc(C(=O)Cc2ccc(F)cc2)c(O)cc1O, Cc1ccc(-n2c(C)cc(=O)cc2C)c(C)c1, CCCOc1ccc(C(=O)NNC(=S)NC(=O)c2ccco2)cc1, CC[C@H](C)[C@H](NC(=O)c1ccc(Cl)cc1)C(=O)OCC(=O)c1ccc2c(c1)NC(=O)CO2, CCCCNC(=O)/C(C#N)=C/c1ccc(-c2ccc(S(=O)(=O)N3CCOCC3)cc2)o1, CC(NC(=O)/C(C#N)=C/c1ccc([N+](=O)[O-])o1)c1ccccc1 (stereo not given), Cc1ccc(N=Cc2cc(Cc3ccccc3Cl)cc([N+](=O)[O-])c2O)c(O)c1, CN1C[C@@H]2C(c3ccc(C(F)(F)F)cc3)C3(c4cccnc4)CC2(C3)[C@H]1c1ccccc1 (stereo not given in full), COc1cc(C(CCN2CCCCC2)c2c(OC)cc(OC)c3c(-c4ccccc4)cc(=O)oc23)cc(OC)c1OC (stereo not given), Cc1ccc(C(=O)CSc2n[nH]c(-c3ccco3)n2)cc1C, CCN(CC(=O)NCc1cccs1)S(=O)(=O)c1ccc(C(C)C)cc1, COCCCn1c(SCC(=O)Nc2sc3c(c2C#N)CCCC3)nnc1-c1ccncc1, CS(=O)(=O)n1nc(OC(=O)c2cccc3ccccc23)cc1N, COc1ccc(Cc2nnc(NC(=O)c3ccccc3[N+](=O)[O-])s2)cc1, O=C(O)c1ccccc1NSc1ccccc1[N+](=O)[O-], COc1cc(OC)c2c(-c3ccccc3)cc(=O)oc2c1C(CCN1CCCC1)c1ccc2c(c1)OCO2 (stereo not given), COc1cc(OC)c2c(-c3ccccc3)cc(=O)oc2c1C(CCN1CCCCC1)c1ccc2c(c1)OCO2 (stereo not given), COc1cc(OC)c2c(-c3ccccc3)cc(=O)oc2c1C(CCN1CCCCC1)c1ccc(N(C)C)cc1 (stereo not given), COc1ccc(C(CCN2CCCC(C)C2)c2c(OC)cc(OC)c3c(-c4ccccc4)cc(=O)oc23)cc1 (stereo not given), COc1ccc(C(CCN2CCCC2)c2c(OC)cc(OC)c3c(-c4ccccc4)cc(=O)oc23)cc1 (stereo not given), COc1cc(OC)c2c(-c3ccccc3)cc(=O)oc2c1C(CCN1CCCC(C)C1)c1ccc(N(C)C)cc1 (stereo not given), O=C(Nc1nonc1-c1ccc(Cl)cc1)c1ccco1, Cc1ccc[n+](CC(=O)Nc2cc(C(F)(F)F)ccc2N2CCOCC2)c1, CC(=O)N1CCN(S(=O)(=O)c2cccc(C(=O)NC3CCC(C)CC3)c2)CC1 (stereo not given), COc1ccc(N(C)S(=O)(=O)c2cccc(C(=O)NC3CCC(C)CC3)c2)cc1 (stereo not given), CN1CCN(S(=O)(=O)c2cccc(C(=O)NC3CCCc4ccccc43)c2)CC1 (stereo not given), CC1CCCC(NC(=O)c2cccc(N3CCCC3=O)c2)C1C (stereo not given), O/N=C/c1ccnc(SCc2ccccc2)n1, Cc1cc(C)nc(SCc2cc(=O)c(OC(=O)c3cc([N+](=O)[O-])ccc3Cl)co2)n1, Cc1ccnc(SCc2cc(=O)c(OC(=O)c3ccc(S(=O)(=O)N(C)C)cc3)co2)n1, CCCCNS(=O)(=O)c1ccc2nc(SCC(=O)c3ccccc3OC)[nH]c2c1, Cc1cc(=O)[nH]c(SCC(=O)c2ccc(C)c(C)c2)n1, C=CCNS(=O)(=O)c1ccc(N2C(=O)c3ccccc3C2=O)cc1, CC(NC(=O)c1ccc(N2CCNCC2)c([N+](=O)[O-])c1)C12CC3CC(CC(C3)C1)C2 (stereo not given), Cc1[nH]n(-c2cccc(Cl)c2)c(=O)c1-c1ccccc1, COc1ccc2c(c1)CC(C)C/C2=N\NC(=O)c1ccco1 (stereo not given), NC(=O)CC(NC(=O)c1ccc(Br)cc1)c1ccc(N2CCCCCC2)c([N+](=O)[O-])c1 (stereo not given), CCC(CC)Nc1ccc(C(CC(N)=O)NC(=O)c2ccccc2)cc1[N+](=O)[O-] (stereo not given), NC(=O)CC(NC(=O)c1ccccc1)c1ccc(N2CCc3ccccc3C2)c([N+](=O)[O-])c1 (stereo not given), NC(=O)CC(NC(=O)c1ccc(Br)cc1)c1ccc(N2CCCCCCC2)c([N+](=O)[O-])c1 (stereo not given), COC(=O)CCCCCCCCCC[N+]1(C)CCCCC1, O=S(=O)(Nc1nc2ccccc2s1)c1ccc(Br)s1, COc1ccc(CN2CCN(CC=C(C)C)C(CCO)C2)cc1Cn1cccn1 (stereo not given), O=C(O)c1ccc(-c2nc(-c3ccccc3Cl)cs2)cc1, O=C(O)c1ccc(/C=C2\COc3ccccc3C2=O)cc1, Cc1cc(C)c2nc(N3CCCN(C(=O)c4cnccn4)CC3)c(C#N)cc2c1, CN1/C(=C\C=Nc2cc(S(=O)(=O)N3CCOCC3)ccc2N2CCOCC2)C(C)(C)c2ccccc21, Cc1ccc(Nc2nnc(-c3ccc(N4CCOCC4)c([N+](=O)[O-])c3)c3ccccc23)cc1, Cc1ccc(C(=O)N/C(=C\c2cccs2)C(=O)NC2CCCCC2)cc1, O=C(CSc1nc(C(F)(F)F)cc(=O)[nH]1)Nc1cccc2ccccc12, CCc1nnc(NC(=O)CSc2nnc(-c3ccccc3OC)n2-c2ccccc2)s1, Cc1ccc(S(=O)(=O)/N=C(/NC(=S)Nc2c(C)n(C)n(-c3ccccc3)c2=O)c2ccccc2)cc1, O=C1c2cccc3c(Nc4ccccc4Cl)c([N+](=O)[O-])cc(c23)C(=O)N1CCO, C=Cn1cc[n+](CC(=O)c2ccc(-c3ccccc3)cc2)c1, COCCNc1nc(-n2nc(C)cc2C)nc2sc3c(c12)CCCC3, CCOC(=O)C(Cc1ccccc1)NC(=O)CCCC(=O)c1ccccc1 (stereo not given), Cc1ccc(-c2nn(-c3ccccn3)c(=O)c3ccccc23)cc1, COc1ccc(NC(=O)c2sc(N)nc2-c2ccccc2)cc1, O=C(CCC1CCCN(c2ncccn2)C1)NCc1ccc(F)c(F)c1 (stereo not given), Cn1c(CN2CCN(CCO)CC2)c(C#N)c2ccccc21, S=c1[nH]c2cc(Cl)ccc2s1, Cc1cc(C)nc(NS(=O)(=O)c2ccc(NC(=O)C3COc4ccccc4O3)cc2)n1 (stereo not given), CN(Cc1nc(-c2cccnc2)no1)S(=O)(=O)c1ccc(Br)cc1, O=[N+]([O-])c1ccc(SCCc2ccccn2)cc1, O=C1CSC(=S)N1/N=C/c1c(F)cccc1F, O=[N+]([O-])c1ccc(N2CCCCC2)nc1, CCc1c(C)nc2ncnn2c1N1CCN(S(=O)(=O)c2ccc(OC)cc2)CC1, O=C(NNC(=S)NC1CCCCC1)c1ccccc1O, c1ccc(-c2ccccc2OCc2nnc3n2CCC3)cc1, Cc1ccc2c(c1)C1CN(C)CCC1N2C(=O)c1ccccc1NS(=O)(=O)c1cccc(C(F)(F)F)c1 (stereo not given), CN1CCN(c2ncc(CN3C(=O)c4ccccc4C3=O)s2)CC1, CCc1cccc(CC)c1NC(=O)c1cccc(NC(=O)c2ccccc2)c1, Cc1cccc(C(=O)Nc2sc(-c3ccccc3)cc2C(=O)O)c1, COc1cc(CCC(=O)OCC(=O)NCc2ccc(Cl)cc2)cc(OC)c1OC, Cc1ccccc1C(=O)OC(C)CN1CCN(C)CC1 (stereo not given), CC(C)NS(=O)(=O)c1ccc(CCC(=O)N2CCc3ccccc3C2)cc1, COc1cc(C(=O)Nc2scc(-c3ccc(C)cc3)c2C(=O)O)cc(OC)c1OC, Cc1ccc(-c2csc(NC(=O)c3ccc(Br)cc3)c2C(=O)O)cc1, Cc1ccc(-c2csc(NC(=O)c3ccc(F)cc3)c2C(=O)O)cc1, CC1CCN(C(=O)CCCOc2cc(=O)n(C)c3ccccc23)CC1, O=C(COC(=O)C1(c2ccccc2F)CCCC1)N1CCN(C(=O)c2ccco2)CC1, CC1CCCCC1NC(=O)Cn1nc(-c2ccccc2)ccc1=O (stereo not given), COc1cc(NC2CCCCC2O)c2nc(-c3ccc(Cl)cc3)ccc2c1 (stereo not given), Cc1c(NC(=S)NC(=O)c2ccc(-c3ccc(Cl)cc3)o2)cccc1C(=O)O, C/C(=N\NC1=NCCN1)c1ccc(Cl)cc1
